# Source: the supplement of paper PMC12067926
# Compound: CN(C)C(=O)Nc1ccc(Cl)c(Cl)c1
# Experiment: relative growth (AUC of 72 h growth curve relative to DMSO control, dAUC) (ratio); higher = more growth (less inhibition), active = hit call of the paper
# Settings: 20 µM;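 active = growth AUC significantly below the DMSO wells by Dunnett test; inactive = the rest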
# Experimental: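 Environmental bacterial isolates (Iceland stream sediment and Silwood Park soil) and whole stream-sediment communities were grown in LB from a 1:100 dilution with each pesticide at 20 µM (1% DMSO). A600 was read hourly for 72 h and the area under a spline-fitted growth curve (AUC) was computed. dAUC is the mean AUC of 3 biological replicates divided by the mean AUC of the DMSO controls. Significance was tested by Dunnett's test against the DMSO control.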
row,Target,relative growth
1,Rhizobium 1 (Rhizobium herbae),1.19 (inactive)
2,Arthrobacter 3 (Arthrobacter sp.),0.947 (inactive)
3,Pseudomonas 4 (Pseudomonas peli),0.939 (inactive)
4,Bacillus 1 (Bacillus foraminis),0.958 (inactive)
5,Hymenobacter 1 (Hymenobacter glaciei),1.02 (inactive)
6,Paenibacillus 1 (Paenibacillus castaneae),0.883 (inactive)
7,Microbacterium 1 (Microbacterium arborescens),1.03 (inactive)
8,Community 7,1.23 (inactive)
9,Community 8,1.11 (inactive)
10,Aeromonas 2 (Aeromonas sobria),0.943 (inactive)
11,Community 4,1.09 (inactive)
12,Oryzobacter 1 (Oryzobacter terrae),1.13 (inactive)
13,Carnobacterium 1 (Carnobacterium gallinarum),0.949 (inactive)
14,Pseudomonas 1 (Pseudomonas baetica),1.03 (inactive)
15,Aeromonas 3 (Aeromonas popoffii),0.977 (inactive)
16,Community 6,1.03 (inactive)

row,Target,relative growth
1,Pseudomonas 6 (Pseudomonas sp.),1.07 (inactive)
2,Serratia 1 (Serratia sp. 2015-2462-01),0.942 (inactive)
3,Argrobacterium 1 (Agrobacterium sp.),0.867 (inactive)
4,Pseudomonas 5 (Pseudomonas baetica),1.02 (inactive)
5,Neobacillus 1 (Neobacillus soli),0.899 (inactive)
6,Pseudomonas 2 (Pseudomonas vancouverensis),0.988 (inactive)
7,Prolinoborus 1 (Prolinoborus fasciculus),0.957 (inactive)
8,Pseudomonas 3 (Pseudomonas mandelii),1.02 (inactive)
9,Flavobacterium 1 (Flavobacterium glaciei),0.999 (inactive)
10,Aeromonas 1 (Aeromonas sp. AE235),0.942 (inactive)
11,Arthrobacter 1 (Arthrobacter humicola),0.944 (inactive)
12,Community 10,1.05 (inactive)
13,Sphingomonas 2 (Sphingomonas sp.),1.04 (inactive)
14,Arthrobacter 2 (Arthrobacter humicola),0.977 (inactive)
15,Community 9,1.04 (inactive)
16,Flavobacterium 2 (Flavobacterium succinicans),0.961 (inactive)
